These results are taken from PubChem BioAssay (Tox21).

Test [1] in a line: cAMP Responsive Elements (CRE) small molecule antagonists, cell-based qHTS assay: qHTS cell viability counter screen (AID 2060913). Note: nearly all actives have a fitted effect of over 40% in size. Put shortly: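 CRE-bla HEK293T cells were seeded in assay medium with 10% dialyzed FBS, incubated 18 hrs at 37 C, then exposed to compounds plus 0.25 uM final NKH477 for 3 hrs. Viability was read by CellTiter-Glo luminescence after 30 min, in the same wells.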
In general terms: Quantitative high-throughput screening tests each substance at several concentrations.

Test [2] is described as follows: cAMP Responsive Elements (CRE) small molecule agonists, cell-based qHTS assay: qHTS cell viability counter screen (AID 2060914). Note: nearly all actives have a fitted effect of over 50% in size. Put shortly: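 Cytotoxicity was measured as ATP luminescence (CellTiter-Glo, 30 min at room temperature) in the same wells as the CRE-bla FRET read-out. HEK293T CRE-bla cells had 3 h compound exposure at 37C/5% CO2.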

“And” between values parts separate entries of the source, which are not always exact repeats. Equal values may be shown once. Records with an inconclusive call do not appear. A number with no mark means an inactive call. The source made the active and inactive calls. Calls come from the whole dose curve; as a rule, active = well fitted cell-killing curve with a large enough effect in the repeat runs; inconclusive = weak or mixed curves, or effect the other way; inactive = flat fitted curve, though single readings scatter.
% is set by controls: 0 for no effect and ±100 for the full control effect; potency is the fitted concentration of half-maximal effect.

Take `c1ccc2c(c1)-c1cccc3cccc-2c13`: the Potency result in test [1] and in test [2] was “inactive” in each case.
Turning to `[P]#[In]`, the Potency result in test [1] and in test [2] was “inactive” in each case.
For the compound `CCCCN(CCCCO)N=O`, the Potency entry in test [1] and in test [2] was “inactive” each time.
As to `CCOP(=S)(OCC)Oc1ccc(Cl)cc1Cl`, the Potency entry in test [1] and in test [2] was “inactive” each time.
Take `C1=Cc2cccc3cccc1c23`: the Potency entry in test [1] and in test [2] was “inactive” throughout.
On to `CCCC[n+]1cccc(C)c1`, for which the Potency entry in test [1] and in test [2] was “inactive” in each case.
On to `COP(=S)(OC)Oc1ccc(SC)c(C)c1`, for which the Potency result in test [1] and in test [2] was “inactive” each time.
Consider `CC(C)c1c(CN(C)C(C)Cc2ccccc2)n(C)n(-c2ccccc2)c1=O` (centres undefined), for which the Potency entry in test [1] and in test [2] was “inactive” each time.
Consider `Clc1ccc(C(Cl)(Cl)Cl)cc1`, for which the Potency entry in test [1] and in test [2] was “inactive” each time.
Take `CCCCCCCCCCCCN=C(N)N`: the viability change, negative = cytotoxic in test [1] was -6.77% [at 3.27 µM]. In test [2], the activity change, negative = cytotoxicity was -15.8% [at 3.27 µM].
As to `CCCCCCCCn1sccc1=O`, the Potency in test [1] was 54.6 µM (active) and 64.1 µM (active); in test [2], 43.4 µM (active).
`CON(C)C(=O)Nc1ccc(Br)cc1`: the Potency entry in test [1] and in test [2] was “inactive” each time.
Take `CN(C)CCC#N`: the Potency result in test [1] and in test [2] was “inactive” each time.
As to `OCCBr`, the Potency result in test [1] and in test [2] was “inactive” throughout.
In the case of `COC(C)(C)C`, the Potency entry in test [1] and in test [2] was “inactive” each time.
For the compound `CC(C)(O)C#N`, the Potency result in test [1] and in test [2] was “inactive” each time.
Consider `C[C@]12CCC(=O)C=C1CC[C@@H]1[C@@H]2CC[C@@]2(C)[C@H]1CC[C@]2(C)O`, for which the Potency result in test [1] and in test [2] was “inactive” throughout.
Take `ClC1=C(Cl)[C@]2(Cl)[C@@H]3[C@@H]4C[C@@H]([C@H]5O[C@@H]45)[C@@H]3[C@@]1(Cl)C2(Cl)Cl`: the Potency was 54.5 µM (active) in test [1] and 61.1 µM (active) in test [2].
As for `CC(C1CC1)C(O)(Cn1cncn1)c1ccc(Cl)cc1` (centres undefined), the Potency entry in test [1] and in test [2] was “inactive” throughout.
`OC[P+](CO)(CO)CO`: the Potency result in test [1] and in test [2] was “inactive” each time.
Regarding `CCCCC#N`, the Potency result in test [1] and in test [2] was “inactive” each time.
As to `c1coc(-c2nc3ccccc3[nH]2)c1`, the Potency result in test [1] and in test [2] was “inactive” throughout.
`OCC(O)CCl` (centres undefined): the Potency result in test [1] and in test [2] was “inactive” each time.
As to `CCOC(=O)C1(c2ccccc2)CCN(CCc2ccc(N)cc2)CC1`, the Potency result in test [1] and in test [2] was “inactive” throughout.
Turning to `BrCC(Br)(Br)Br`, the Potency entry in test [1] and in test [2] was “inactive” throughout.
With `O=[N+]([O-])C(Br)Br`, the Potency result in test [1] and in test [2] was “inactive” each time.
As for `C=CC(=O)N(C)C`, the Potency entry in test [1] and in test [2] was “inactive” in each case.
For the compound `CCOC(=O)NC(O)C(Cl)(Cl)Cl` (centres undefined), the Potency entry in test [1] and in test [2] was “inactive” each time.
As for `C[C@]1(O)CC[C@H]2[C@@H]3CCC4=CC(=O)CC[C@]4(C)[C@@]3(F)[C@@H](O)C[C@@]21C`, the Potency entry in test [1] and in test [2] was “inactive” in each case.
As for `O=c1ssc(Cl)c1Cl`, the Potency entry in test [1] and in test [2] was “inactive” throughout.
Regarding `CCC(OC(C)=O)C(CC(C)NC)(c1ccccc1)c1ccccc1` (centres undefined), the Potency entry in test [1] and in test [2] was “inactive” throughout.
In the case of `SCc1ccccc1`, the Potency entry in test [1] and in test [2] was “inactive” throughout.
With `CCCCOC(C)=O`, the Potency result in test [1] and in test [2] was “inactive” in each case.
For `CCCCS(=O)(=O)Cl`, the Potency entry in test [1] and in test [2] was “inactive” in each case.
`CC1=C(C(=O)O)N2C(=O)[C@@H](N)[C@H]2SC1`: in test [1], the viability change, negative = cytotoxic was 6.72% [at 18.9 µM]. In test [2], the activity change, negative = cytotoxicity was 16% [at 18.9 µM].
On to `CCC(COC(=O)c1cc(OC)c(OC)c(OC)c1)(c1ccccc1)N(C)C` (centres undefined), for which the Potency entry in test [1] and in test [2] was “inactive” throughout.
For the compound `CCCCC(CC)COP(=O)(Oc1ccccc1)Oc1ccccc1` (centres undefined), the Potency result in test [1] and in test [2] was “inactive” throughout.
For `CC[C@H](C)[C@H]1O[C@]2(C=C[C@@H]1C)C[C@@H]1C[C@@H](C/C=C(\C)[C@@H](O[C@H]3C[C@H](OC)[C@@H](O[C@H]4C[C@H](OC)[C@@H](NC)[C@H](C)O4)[C@H](C)O3)[C@@H](C)/C=C/C=C3\CO[C@@H]4[C@H](O)C(C)=C[C@@H](C(=O)O1)[C@]34O)O2`, the figures for the Potency in test [1] and in test [2] were 15.4 µM (active) and 19.3 µM (active), respectively.
`O=[N+]([O-])c1ccccc1-c1ccccc1`: the Potency result in test [1] and in test [2] was “inactive” each time.
Turning to `NC(=O)CF`, the Potency result in test [1] and in test [2] was “inactive” in each case.
For the compound `CC(C)(O)C(Cl)(Cl)Cl`, the Potency entry in test [1] and in test [2] was “inactive” each time.
Regarding `BrCCBr`, the Potency entry in test [1] and in test [2] was “inactive” in each case.
`CC1C=[C-]C=C1.[C-]#[O+].[C-]#[O+].[C-]#[O+].[Mn]`: the Potency result in test [1] and in test [2] was “inactive” each time.
For the compound `CC(Oc1cccc(Cl)c1)C(=O)O` (centres undefined), the Potency entry in test [1] and in test [2] was “inactive” throughout.
`NNC(=O)c1cccnc1`: the Potency result in test [1] and in test [2] was “inactive” in each case.
`COP(=O)(OC)C(O)C(Cl)(Cl)Cl` (centres undefined): the Potency result in test [1] and in test [2] was “inactive” in each case.
For the compound `CCNP(=S)(OC)O/C(C)=C/C(=O)OC(C)C` (centres undefined), the Potency result in test [1] and in test [2] was “inactive” each time.
Take `C=C(Cl)Cl`: the Potency entry in test [1] and in test [2] was “inactive” throughout.
`O=NN(c1ccccc1)c1ccccc1`: the Potency entry in test [1] and in test [2] was “inactive” in each case.
Turning to `O=[N+]([O-])c1c(Cl)c(Cl)c(Cl)c(Cl)c1Cl`, the Potency result in test [1] and in test [2] was “inactive” each time.
On to `CCCN(CCCl)c1c([N+](=O)[O-])cc(C(F)(F)F)cc1[N+](=O)[O-]`, for which the Potency result in test [1] and in test [2] was “inactive” each time.
For `CCCCN(CC)c1c([N+](=O)[O-])cc(C(F)(F)F)cc1[N+](=O)[O-]`, the Potency result in test [1] and in test [2] was “inactive” each time.
